Screens from PubChem.
NadD block: blocks S. aureus nicotinate mononucleotide adenylyltransferase | purified NadD enzyme, colorimetric absorbance read-out | actives 0.78% (n = 360,000) | inhibition, % at 20 µM; in the data active = inhibition above about 26%
bovine MsrA act: activators of bovine methionine sulfoxide reductase A | actives 0.3% (n = 360,000) | activation, % at 10.6 µM | AID 602163 | purified bovine MsrA, absorbance read-out; in the data active = activation above about 7.5%;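 also: 0% = vehicle and 100% = reference activator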
MsrA inhibitor: bovine MsrA inhibition; purified bovine MsrA, absorbance read-out; inhibition, % at 15.5 µM; actives 0.75% (n = 360,000);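 also: 0% = vehicle wells with enzyme and 100% = reference inhibitor wells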
DAGLB inhibitor: blocks human DAGLB lipase activity; inhibition, % at 5.17 µM; AID 504411; HEK293T DAGLB membrane lysate, EnzChek fluorogenic substrate; actives 0.059% (n = 340,000); in the data active = inhibition above about 34%;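 also: 0% = enzyme with vehicle and 100% = wells lacking enzyme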
Target sequence (Q8NCG7 whole entry, looked up): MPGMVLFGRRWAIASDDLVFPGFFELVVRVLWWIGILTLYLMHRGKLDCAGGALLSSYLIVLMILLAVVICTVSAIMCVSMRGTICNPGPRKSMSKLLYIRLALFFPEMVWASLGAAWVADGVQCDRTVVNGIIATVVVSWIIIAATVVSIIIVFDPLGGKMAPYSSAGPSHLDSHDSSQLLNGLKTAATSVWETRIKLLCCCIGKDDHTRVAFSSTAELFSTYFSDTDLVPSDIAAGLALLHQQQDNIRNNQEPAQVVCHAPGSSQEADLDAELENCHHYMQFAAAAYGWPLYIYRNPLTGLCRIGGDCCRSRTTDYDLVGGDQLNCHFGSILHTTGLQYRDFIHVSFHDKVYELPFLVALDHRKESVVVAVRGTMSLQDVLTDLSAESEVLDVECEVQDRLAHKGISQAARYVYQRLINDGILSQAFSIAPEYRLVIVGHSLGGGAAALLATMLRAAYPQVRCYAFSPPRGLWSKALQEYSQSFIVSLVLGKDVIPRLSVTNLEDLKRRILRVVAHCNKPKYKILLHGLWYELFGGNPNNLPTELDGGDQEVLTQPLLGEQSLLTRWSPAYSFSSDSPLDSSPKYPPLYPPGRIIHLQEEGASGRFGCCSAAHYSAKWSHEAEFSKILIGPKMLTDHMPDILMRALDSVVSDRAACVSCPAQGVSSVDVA
DSG3 Ab inh: inhibitors of pemphigus antibody binding to human desmoglein-3; P32926; DSG3-coupled beads, scFv-anti-DSG3-GFP binding, flow cytometry; hits give low values; binding (percent of control), % at 10 µM; actives 0.48% (n = 310,000); AID 588358;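 active = binding more than 3 SD below its plate's average and above zero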;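 also: hits lower antibody fragment binding to DSG3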
rCAG binder: molecules binding r(CAG) RNA repeats | r(CAG) RNA repeat, TO-PRO-1 dye displacement fluorescence | inhibition, % at 3 µM | actives 1.3% (n = 370,000) | AID 651821;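 active = inhibition above the plate cutoff, the mean of all test compounds on that plate plus 3 SD, cut at about 35% in these data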;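 also: 0% = DMSO alone and 100% = 100 µM mitoxantrone as full dye displacement; higher means more dye released from RNA so lower well fluorescence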
MsrA conf: confirmation of bovine MsrA inhibitors | purified bovine MsrA, absorbance read-out | AID 651822 | shares compounds with MsrA inhibitor | actives 41% (n = 2,300) | inhibition, % at 15.5 µM;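 also: coupled to thioredoxin reductase with NADPH and selenocystamine and DMSO as substrate; 0% = vehicle only and 100% = full effect of reference inhibitor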
Starred values were filed as active, the others as inactive; / = no result given. In the library only some 3.2% were active in any assay of this set; here they are far more common. Rule as the data show it, unless noted: active = inhibition above about 4.5%; inactive = the rest.

SMILES	NadD block	bovine MsrA act	MsrA inhibitor	DAGLB inhibitor	DSG3 Ab inh	rCAG binder	MsrA conf
CC1CN(C(=O)/C=C/c2ccc3c(c2)OCO3)CC(C)O1 (stereo unspecified)	-1.4	-13.2	6.0*	-4.8	100.9	-4.1	1.1
Cc1cc(/C=C(\C#N)C(=O)NCc2ccco2)c(C)n1-c1ccc(C(=O)O)cc1	0.4	-2.7	6.8*	-1.0	104.8	10.2	2.7
O=C(/C=C(\Nc1ccccc1)c1ccccc1)c1ccccc1	/	/	1.0	/	/	4.6	/
CCCCNC(=O)C1(C)CCN1C(=O)c1ccc2c(c1)C(C)(C)CCC2(C)C (stereo unspecified)	3.2	-1.6	1.6	/	/	-2.3	/
CC1(C)CC(=O)c2sc(NS(=O)(=O)c3ccc(F)cc3)nc2C1	5.3	-9.2	5.3*	-0.7	81.5	6.7	3.0
COc1cc(/C=C2\NC(=S)NC2=O)ccc1OCc1cccc(C(=O)O)c1	6.9	-8.4	5.4*	-0.7	94.5	30.5	3.5
CC1CCCN(C(=O)C2CCN(S(=O)(=O)c3cccc4nonc34)CC2)C1 (stereo unspecified)	-4.0	-2.7	1.2	0.5	100.4	-1.5	/
O=C(O)c1cccc(-n2c(/C=C/c3ccccc3)nc3ccccc3c2=O)c1	0.1	-3.0	4.2	4.2	103.9	30.3	/
COc1ccc(CN2C(=O)[C@@](O)(c3cccn3C)c3cc(Br)ccc32)cc1	/	/	/	/	/	3.4	/
COCCn1c(-c2ccc(OC)cc2)nc2ccccc21	-2.0	-1.5	-0.4	-1.2	103.9	-4.7	/
CC(/C=N/NC(=O)c1nnn(-c2nonc2N)c1C(C)C)=C\c1ccco1	-0.3	-9.7	4.9*	1.6	98.2	6.6	5.8*
CCN(CC)c1ccc(-c2nc3cnccc3n2C)cc1	-6.8	-6.2	5.4*	0.1	107.8	-7.0	3.2
COc1ccc(/C=C/C(=O)c2ccc[nH]2)cc1OC	0.8	-11.2	5.4*	-1.4	107.3	-4.5	4.3
Cn1c(C(=O)O)cc2c(=O)n3ccccc3nc21	1.7	-8.0	5.3*	-0.1	98.6	0.3	2.3
Cc1ccccc1C1=NC(C(F)(F)F)(C(F)(F)F)c2c(n(C)c(=O)n(C)c2=O)N1	-2.4	-6.5	5.4*	1.3	101.8	0.8	2.8
COc1cc(OC)cc(-c2oc(=O)c3cc(OC)c(OC)cc3c2C#CCCO)c1	-12.6	-4.7	11.4*	-5.1	101.9	7.9	7.8*
O=c1cc(-c2ccccc2)oc2ccccc12	0.8	-2.0	-0.1	-5.8	/	0.0	/
CC[C@H]1OC(=O)[C@H](C)[C@@H](O[C@H]2C[C@@](C)(OC)[C@@H](O)[C@H](C)O2)C(C)[C@@H](O[C@@H]2O[C@H](C)C[C@H](N(C)C)[C@H]2O)[C@](C)(O)C[C@@H](C)CN(C)[C@H](C)[C@@H](O)[C@]1(C)O (stereo partly specified)	/	/	/	/	/	1.4	/
CCCN(CCC)C1=CC(=[N+]2CCCC2)CC(C)(C)C1	14.0	-8.6	5.1*	-0.5	90.8	-1.4	4.3
COc1ccc(C(=O)/C(=C/c2cccs2)c2nc3ccccc3o2)cc1	-4.4	-1.4	3.2	-6.8	104.8	1.4	/
CC(=NNc1cc(C)c2ccccc2n1)c1ccccn1	/	/	0.7	/	/	1.6	/
CCN(CC)C(=O)c1cccc(-c2csc(C(O)c3cccc(OC)c3)n2)c1 (stereo unspecified)	-3.7	3.9	-1.1	/	/	0.3	/
Cc1nc2ccc(S(=O)(=O)NCC(=O)NCc3ccccc3C)cc2s1	/	/	/	/	/	1.2	/
O=C(/C=C/[C@H]1O[C@@H](n2cnc3c(NC(=O)c4ccccc4)ncnc32)[C@H](O)[C@@H]1O)NCc1ccco1	-4.7	-2.1	-0.3	/	/	-0.3	/
COc1ccccc1CNS(=O)(=O)c1ccc(-c2cnc(C3CC3)o2)cc1	2.1	0.0	-0.8	-20.4	91.9	-1.2	/
CCCCN1CCN(C(=O)C2CCCN(C(=O)c3ccc4c(c3)NC(=O)CS4)C2)CC1 (stereo unspecified)	/	/	/	/	/	0.6	/
COc1c(-c2ccc(O)cc2)oc2cc(O)cc(O)c2c1=O	-3.0	-11.7	0.6	-2.2	107.3	12.8	/
CN(c1nc2nonc2nc1NC1CC1)C1CCOC1 (stereo unspecified)	5.3	-2.6	5.0*	2.0	89.8	2.8	1.8
NC(=O)N\N=C/C=C/C=C/c1ccc(F)cc1	-7.4	-7.7	5.2*	1.5	106.2	1.1	3.5
COc1ccc(N/N=C(\C=N\O)C(=O)c2ccc(OC)cc2)cc1	-4.1	-6.3	10.7*	4.1	99.4	17.4	5.0*
